# This excerpt belongs to a sample that is enriched for hits.
# KDM5B inhibitor – inhibitors of human KDM5B histone demethylase. KDM5B demethylase, FDH-coupled NADH fluorescence (FDH is formaldehyde dehydrogenase). Q9UGL1. Potency, µM (titrated, usually from 57.7 µM), most hits filed as inhibitors. actives 2.6% (n = 220,000); active means well fitted inhibition curve with a large enough effect; further: 0% is about no effect; nearly all actives have a fitted effect of over 70% in size
#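 Inhibition is measured as reduced NADH fluorescence generation from FDH coupling to formaldehyde release. Truncated KDM5BΔAP at 200 nM final acts on H3K4me3 peptide (12.5 µM in substrate mix) in pH 7.5 HEPES buffer with Tween-20, 30 min, room temperature.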
# Starred values were filed as active, the others as inactive; i = inactive. Potency means the concentration at half of the fitted maximal effect.
SMILES,KDM5B inhibitor
COCC(=O)NC[C@H]1O[C@@H](CC(=O)N2CCN(c3ccccc3)CC2)[C@H](O)[C@@H]1O,i
Cc1ccc(Nc2nc3ccccc3nc2NS(=O)(=O)c2ccc(F)cc2)cc1,i
CCOC(=O)c1nc(N(C)c2cccc(C)c2)c2ccccc2n1,i
CCCCCCSC1=C(C#N)C(c2ccccc2C)CC(=O)N1 (stereo unspecified),i
Cc1cccc(C)c1-c1nc(C(=O)NC2CC2)n2ccccc12,100µM*
COc1cc(F)cc(-c2ncc3c(n2)OCCN(c2cccc(C(F)(F)F)c2)C3=O)c1,i
COCCn1cnc2ccc(-c3ccc4c(c3)OCO4)nc2c1=O,i
Cc1cc(C)c(CNC(=O)c2nc(-c3cccc(F)c3)cc3c2ccn3C)c(=O)[nH]1,i
CNC(=O)c1cccn2nccc12,32µM*
CCOc1ccccc1C(=O)N1CCC(n2cc(-c3nc(-c4ccccc4)no3)nn2)CC1,i
CCNC(=O)NCC1CCN(Cc2cc(Cl)cc(Cl)c2)C1 (stereo unspecified),i
CC(C)(C)OC(=O)Nc1ccc(C(=O)NCC(c2cccs2)N2CCCC2)cc1 (stereo unspecified),i
Cc1ccc(OCC(=O)Nc2ccc3oc(-c4ccccc4)nc3c2)cc1C,i
Cc1n[nH]c(C)c1CNC(=O)C1CCN(C(=O)c2ncn3c2COC(c2ccc(F)cc2)C3)CC1 (stereo unspecified),i
Cc1ccc(C2=NC3(CCN(C(=O)c4n[nH]c5c4CCCC5)CC3)ON2)cc1,i
O=C(Nc1cccc(Cl)c1)N[C@H]1C[C@H]2C(=O)NC[C@@H](CCC(=O)N3CCC(O)CC3)N2C1,i
CN(C)c1oc(-c2ccco2)nc1S(=O)(=O)c1ccc2c(c1)OCCO2,i
O=S(=O)(c1cccc2nsnc12)N1CCCC1c1ccc(F)cc1 (stereo unspecified),i
O[C@@H]1C[C@@H](c2nnc3n2CCN(CC2CCCCC2)C3)N(Cc2ccccc2)C1,i
Cc1cccc2nc(COc3ccc4ccc(=O)oc4c3)cc(=O)n12,i
CC[C@H]1CN(C(=O)C2CC2)CC[C@H]1CC(=O)O,i
O=C(CC1CCCC1)Nc1cnc(-c2cccnc2)nc1,i
COc1ccc(C(=O)/C=C/c2ccc(OCC(=O)O)c(OC)c2)cc1F,i
O=c1cc(N2CCOCC2)oc2c(-c3ccc(F)c(Cl)c3)nccc12,20µM*
O=S(=O)(c1ccc(Br)s1)N1CCOc2ccc(COCc3ccccc3)cc2C1,i
SMILES,KDM5B inhibitor
COC1CCN(C(=O)C2(C)CN(Cc3ccccc3)Cc3ccc(Nc4ccccc4)nc32)CC1 (stereo unspecified),32µM*
CN(CC(=O)N(C)c1c(N)n(Cc2ccccc2)c(=O)[nH]c1=O)Cc1ccccc1F,i
O=C(CCc1nc2ccccc2s1)NCC1CCCCC(=O)N1 (stereo unspecified),i
Cc1cc(C)c(CNC(=O)c2cc(-c3ccccc3F)cc3c2OCCN3C)c(=O)[nH]1,32µM*
COc1ccccc1C(=O)N[C@@H]1CN(Cc2ccncc2)C[C@H]1CN(C)C,22µM*
Cc1ccccc1-c1nnn(Cc2cc(=O)n3ccsc3n2)n1,i
COc1cccc(/C=C2\Oc3cc(OS(=O)(=O)c4ccc(C)cc4)ccc3C2=O)c1,i
CCOC(=O)CNC(=O)CC(c1ccc(F)cc1)N1Cc2ccccc2C1=O (stereo unspecified),i
CC(=O)N1CCC(N2CC[C@@H](CO)N(C)c3ncccc3C2)CC1,35µM*
O=S(=O)(c1ccc(F)cc1)N1CCCN(c2nccc(C(F)(F)F)n2)CC1,i
O=C(NCCc1cccc2cccnc12)NC1CCN(CC2CCCC2)CC1,i
COc1ccc(-c2nccc3c(=O)cc(N4CCOCC4)oc23)cc1OC,i
CC(C)c1noc(-c2cccn3c(CNC(=O)c4ccc(Cl)cc4)nnc23)n1,25µM*
CC(=O)N1CC[C@H](c2nc3cc(F)ccc3o2)C1,i
Cc1cccc(OCC2(CNC(=O)c3cc(C)nn3C)C[C@@H](O)[C@@H](O)C2)n1 (stereo partly specified),32µM*
COc1ccc(CN2CCC3(C2)C(=NC2CCCCC2)NC(=O)N3c2cccnc2)cc1 (stereo unspecified),i
COc1ccccc1-c1cnc2n[nH]c(-c3ccccc3C)c2n1,7.1µM*
CSc1cccc(NC(=O)c2cc3c(N4CCSCC4)nc(C)cn3n2)c1,25µM*
CN(c1ccccc1)c1ccc2nnc(-c3cc(C(=O)N4CC(O)C4)ccn3)n2n1,i
CC(C)CNc1ccc2c(n1)C(C)(C(=O)N1CCC1)CN(Cc1ccccc1)C2 (stereo unspecified),28µM*
C[S+](=O)([O-])c1ccc(-c2nc(C(=O)NCc3ccc(F)cc3)n3ccccc23)cc1,89µM*
CC(C)CS(=O)(=O)Nc1ccc([C@H]2OCC(=O)N(Cc3ccc(F)cc3)[C@@H]2CO)cc1,i
NC(=O)c1ccc(NC(=O)C[C@H]2NC(=O)c3ccccc3NC2=O)cc1,i
Cc1nnc(-c2cc(-c3ccc(N4CCOCC4)cc3)ccn2)n1Cc1ccccc1,20µM*
OCC1CNCCC12CCN(Cc1ccc3ccccc3c1)CC2 (stereo unspecified),i
SMILES,KDM5B inhibitor
CCOC(=O)N1CCC(N2CCc3nc(-c4ccc(Cl)cc4)[nH]c3C2)C1 (stereo unspecified),22µM*
CS(=O)(=O)N1CCN(CC(=O)Nc2sc3c(c2C#N)CCCC3)CC1,i
CNc1c(NS(=O)(=O)c2c(C)noc2C)c(=O)oc2ccccc12,i
COc1ccc2c(CCNC(=O)C3CCN(c4nc(Cl)nc5nc[nH]c45)CC3)c[nH]c2c1,i
O=C(NCc1nnc2n1C(C(=O)NC1CC1)CC2)c1ccc(Cl)cc1Cl (stereo unspecified),i
Cc1cc(C)c(NC(=O)CCCc2cccs2)c(Cl)c1,i
CN(c1ccc(F)cc1)C1CN(C(=O)OC(C)(C)C)C1,i
COC(=O)c1ccc(COC(=O)C2COc3ccccc3O2)o1 (stereo unspecified),i
Cc1ccc2c(Cl)cc(Cl)c(OCC(=O)NC(=O)NC3CCCC3)c2n1,i
C[C@H]1[C@@H]2[C@@H](O)C([C@H](C)C(=O)NCc3ccccn3)CC[C@@]2(C)CC[C@@H]1NC(=O)c1ccccc1 (stereo partly specified),i
Cc1cc(Br)ccc1NC(=O)CN(C)Cc1nc2ccccc2o1,i
O=C(O)c1ccc(COc2cc(Cl)ccc2Cl)s1,i
CCOC(=O)C(=O)Nc1c(C(=O)Nc2ccc(F)cc2)oc2ccccc12,i
COCCN(Cc1ccccn1)C(=O)c1ccc2c(c1)ncn2C,i
CN1CCOc2c(C(=O)NCCc3cnc[nH]3)cc(-c3ccccc3F)cc21,32µM*
CN1Cc2cccn2CC1CNC(=O)c1ccccc1 (stereo unspecified),28µM*
O=C(Cc1ccccc1)N1CCC2(CC1)CN(c1ccncn1)CC2CO (stereo unspecified),i
C[C@]1(CO)[C@H]2Cc3sc(-c4ccccc4)nc3[C@@H](CC(=O)O)[C@]2(C)CC[C@H]1O,32µM*
NC(=O)C1CCN(C(=O)CCc2ncc(-c3ccc(F)cc3)o2)CC1,i
Oc1ccc(Cl)cc1C=NCc1cccc(C(F)(F)F)c1,i
CC(CC(=O)C(C#N)C(=O)Nc1ccccc1F)c1ccc(F)cc1 (stereo unspecified),i
CCN(Cc1cccc(F)c1)C(=O)Nc1ccc(N2CCN(C)CC2)cc1,i
Cc1ccccc1Cn1c(=O)n(CCCC(=O)NCc2ccc3c(c2)OCO3)c(=O)c2ccccc21,i
CN1[C@@H](c2ccc(Cl)cc2)[C@@H](C(=O)NCCc2cnc[nH]2)C[C@@]1(C)C(=O)O,i
COc1ccc(NC(=O)C(C)C)cc1Cl,i
CC(C)CNC(=O)c1ccc(NC(=O)C2CCCCC2)cc1,i
COc1ccc(CNC(=O)c2cc3n(n2)CC(c2ccc(Cl)cc2)OC3)cc1 (stereo unspecified),i
Cc1[nH]c(=O)[nH]c(=O)c1CCC(=O)Nc1nc(C2CC2)cs1,i
CC(C)C(=O)NCCNC(=O)NC(CN(C)C)c1ccccc1 (stereo unspecified),i
O=C(c1nnc(CNc2ccccn2)n1-c1cccnc1)N1CCC[C@@H]1C(c1ccccc1)c1ccccc1,13µM*

# Screening data as filed in PubChem BioAssay.
